# Compound activity deposited in PubChem BioAssay by National Center for Advancing Translational Sciences (NCATS).
# Most compounds without a hit are left out; they make up all but 1.9% or so of the library.
# FUS yeast rescue: rescues growth of FUS-expressing yeast | S. cerevisiae FUS-expressing, growth rescue, OD600, 24 h | Potency, µM (series often up to 76.6 µM), most hits filed as activators | 390,000 tested, 0.24% active; further: nearly all actives have a fitted effect of over 55% in size
#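 Cultures pregrown in 2.5% raffinose medium are shifted to minimal medium containing 2% galactose to express toxic FUS. Compounds are tested at several concentrations. After 24hr at 30C, growth is quantified at 600 nm absorbance.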
# PTHR1 ag: activates the human parathyroid hormone receptor PTHR1. HEK293 GP2 PTHR1 cells, GloSensor cAMP luminescence, 1 h. AID 743266. Potency, µM (doses to about 115 µM), usual class: activators. 410,000 tested, 0.075% active; further: nearly all actives have a fitted effect of over 55% in size
# Target sequence (Q03431 whole entry, looked up): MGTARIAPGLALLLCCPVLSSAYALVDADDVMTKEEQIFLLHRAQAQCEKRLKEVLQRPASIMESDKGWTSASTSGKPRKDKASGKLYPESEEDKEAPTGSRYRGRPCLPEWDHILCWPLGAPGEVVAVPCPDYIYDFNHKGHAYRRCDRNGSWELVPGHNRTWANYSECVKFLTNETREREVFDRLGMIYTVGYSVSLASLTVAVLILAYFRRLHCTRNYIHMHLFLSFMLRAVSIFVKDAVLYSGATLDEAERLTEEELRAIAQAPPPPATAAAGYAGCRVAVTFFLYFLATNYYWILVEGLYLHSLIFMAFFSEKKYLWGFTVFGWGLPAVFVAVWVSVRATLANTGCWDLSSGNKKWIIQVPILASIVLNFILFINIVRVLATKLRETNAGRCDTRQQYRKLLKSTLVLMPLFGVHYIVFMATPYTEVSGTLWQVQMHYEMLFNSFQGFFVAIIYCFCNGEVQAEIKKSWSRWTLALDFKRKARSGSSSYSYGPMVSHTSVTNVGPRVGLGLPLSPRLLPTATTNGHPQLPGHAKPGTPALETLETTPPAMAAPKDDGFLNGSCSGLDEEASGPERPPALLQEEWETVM
#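 HEK-293-derived GP2 cells expressing PTHR1 and a GloSensor cAMP reporter, 3,000/well, plated overnight, given luciferin plus IBMX (each 0.5 mM as added) for 1 h at 37 °C, then compound for 1 h at 37 °C. Luminescence was read after 15 min at room temperature.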
# LDHA inh: inhibitors of human lactate dehydrogenase A. P00338. purified LDHA, NADH/diaphorase-resazurin fluorescence; hits give low values. activity change, % (values are at about 110 or 230 µM). 480,000 tested, 0.15% active. AID 1347041; in the data active means activity change below about -30%; inconclusive means mostly about -25% to -30%
#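 Remaining NADH was detected by diaphorase (0.133 mg/mL) converting 37 µM resazurin to fluorescent resorufin, read at 0 and 20 minutes. The preceding 5-minute room-temperature reaction used 2 nM LDHA, 0.2 mM sodium pyruvate and 0.06 mM NADH at pH 7.4.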
# aSyn yeast inh: alpha-synuclein toxicity inhibition in yeast. Potency, µM (series often up to 46.1 µM), hits mostly activators. Yeast expressing alpha-synuclein, growth rescue, BacTiter-Glo, 24 h. 370,000 tested, 0.14% active. AID 652106; further: nearly all actives have a fitted effect of over 65% in size
#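 Readout is rescue of growth in alpha-synuclein-expressing yeast, so inhibitors of toxicity appear as activators. Growth after 24 hr at 30 deg C in galactose medium is quantified by luminescence.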
# Abeta yeast res: restores growth of yeast expressing A-beta42 peptide; yeast expressing A-beta42, growth rescue, OD600, 48 h; response scale: 0% DMSO, 100% iron-clioquinol control; Potency, µM (highest dose often 46.1 µM), actives largely listed as activators; 410,000 tested, 0.063% active; AID 1347071; further: nearly all actives have a fitted effect of over 55% in size
#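 Yeast A-beta toxicity model in growth medium with pinned compounds, 48 h at 30 C; growth read as absorbance at 600 nm. Normalized to FeCl3/clioquinol equimolar mix (positive) and DMSO (negative).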
# TDP-43 yeast inh: inhibitors of TDP-43 toxicity in yeast; Potency, µM (series often up to 46.1 µM), actives largely listed as activators; 410,000 tested, 1.8% active; TDP-43 expressing yeast growth rescue, BacTiter-Glo, 24 h; further: nearly all actives have a fitted effect of over 50% in size
#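 Growth rescue of TDP-43-toxic yeast measured as ATP luminescence (BacTiter-Glo). Cells grown to mid-log in raffinose, induced in galactose at OD600=0.02, exposed to compound 24 hr at 30 deg C.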
# Numbers stand for hits; – = inactive; ? = inconclusive; · = not tested or not shown. Unless noted, the call rests on the fitted dose curve; in most records, active means well fitted curve in the direction sought with a large enough effect; inconclusive means small, poorly fitted or top-dose-only effect, or another doubt; inactive means no such curve, though single readings can be large; an effect the other way counts as inactive or inconclusive.
SMILES,FUS yeast rescue,PTHR1 ag,LDHA inh,aSyn yeast inh,Abeta yeast res,TDP-43 yeast inh
Cc1ccsc1-c1nc2ccccc2s1,·,·,–,·,·,·
Cc1ccccc1OCC(O)Cn1c(NCCc2ccccc2)nc2c1c(=O)[nH]c(=O)n2C (stereo not given),·,·,–,·,·,·
Fc1cc(F)cc(-c2c(-c3ccccc3)ncc3ccc(F)cc23)c1,–,–,–,–,–,35.5µM
O=C(Cc1ccccc1)Nc1cccc(N2C(=O)C=CC2=O)c1,·,–,–,–,–,6.3µM
COc1ccccc1N1CCN(c2ncnc3onc(C)c23)CC1,–,–,–,·,–,–
O=C1C=C(c2ccccc2)OC(c2ccccc2)O1 (stereo not given),–,–,–,–,–,12.6µM
C/C(=N\OC(=O)NC1CCCCC1)c1sc(-c2ccccc2)nc1C,–,–,–,·,–,20µM
Cc1cccc2sc(N(Cc3cccnc3)C(=O)c3ccco3)nc12,–,–,–,·,–,18µM
COCCOc1nc2c(c(=O)n(C)c(=O)n2C)n1C(C)c1ccccc1 (stereo not given),·,·,-35.6,·,·,·
COc1ccc(-c2coc3cc(OCC(=O)Nc4ccccc4Cl)ccc3c2=O)cc1,·,·,–,·,·,·
CCNc1nc(N)c(C(=O)c2ccc(Cl)cc2)s1,·,·,–,·,·,·
O=C(Nc1ccc(N2CCN(C(=O)c3cccs3)CC2)cc1)c1ccc(Br)o1,–,–,–,–,–,25.1µM
O=C(NCc1ccco1)c1ccc2c(c1)OCCO2,–,–,–,–,–,–
COc1ccc(Nc2cnn(-c3nc4ccccc4s3)c(=O)c2Cl)cc1,·,–,–,–,–,8.91µM
CCN1CCSc2ccc(C(=O)NCc3ccccc3C)cc21,–,–,–,–,–,35.5µM
CC(C)N(C(=O)[C@H]1C[C@H](CC(=O)NCc2ccco2)C(=O)N2CCc3c([nH]c4cc(-c5ccco5)ccc34)[C@]12C)C(C)C,?,–,–,?,–,13µM
CCCN(Cc1nnc(-c2ccccc2Cl)o1)C(=O)COc1ccc(Cl)cc1,·,–,–,–,–,35µM
CCN(C(=O)C1CCCN(c2ncnc3c2nc2n3CCCCC2)C1)c1cccc(Cl)c1 (stereo not given),?,–,–,–,–,25µM
O=C(COc1ccccc1F)Nc1ccc(Cl)c(-c2nc3ccccc3[nH]2)c1,?,–,–,·,–,35.5µM
CCc1cc(C(=O)Nc2cc(Cl)ccc2Cl)no1,·,·,–,·,·,·
COc1ccc(C(=O)COC(=O)c2cc(S(N)(=O)=O)ccc2F)c(OC)c1,·,·,–,·,·,·
Cc1cc(C)cc(OCc2nnc(SCC(=O)c3ccccc3)o2)c1,–,–,–,–,–,–
CC(=O)c1cccc(Nc2nc(-c3sc(N)nc3C)cs2)c1,–,–,–,–,–,–
C=CC[C@@H](CC(=O)N[C@H](CO)Cc1ccccc1)C(=O)N[C@H](COC(=O)[C@@H](CC=C)Cc1ccc(F)cc1)C(C)(C)C,16µM,–,–,–,–,–
CCOP(=O)(OCC)c1nc(-c2cccc([N+](=O)[O-])c2)oc1NCc1ccc(OC)cc1,·,·,–,·,·,·
SMILES,FUS yeast rescue,PTHR1 ag,LDHA inh,aSyn yeast inh,Abeta yeast res,TDP-43 yeast inh
CC(C)CCn1c(SCCO)nc2c1c(=O)[nH]c(=O)n2C,·,·,–,·,·,·
Cc1ccc(-c2nc3sc(CCNC(=O)c4ccco4)c(C)n3n2)cc1,–,–,–,·,–,20µM
CC(C)C(=O)N1CCC(C(=O)NCC2(c3ccc(F)cc3)CC2)CC1,·,·,–,·,·,·
CCCN(CCC)C(=O)COc1ccc2c(C)cc(=O)oc2c1,·,·,–,·,·,·
CCCCCC1CCC(c2n[nH]c(=S)n2C)CC1 (stereo not given),–,–,–,–,?,14.1µM
CCCn1nnnc1NCc1ccc(N2CCCC2)cc1,?,–,–,–,–,–
Oc1ccc(-c2c(C3=CCCCC3)sc3ccccc23)cc1,–,–,–,–,–,20µM
CCN(CC)c1ccc(C(=O)OCC(=O)NC2CCCCC2C)cc1 (stereo not given),–,–,–,–,–,–
COc1cc(/C=N/N2CCOCC2)ccc1OCc1ccc(Cl)cc1,–,–,–,–,–,11µM
c1cncc(-c2ccc3[nH]ccc3c2)c1,–,–,–,–,–,–
CCOc1cccc(-c2cc(C(=O)O)c3ccc(C)c(C)c3n2)c1,·,·,–,·,·,·
CCOC(=O)c1nn(-c2ccc(C)cc2)cc1C(=O)c1ccccc1,–,–,–,·,–,13µM
c1ccc(CSc2nnc(-c3cccs3)n2Cc2ccco2)cc1,–,–,–,–,–,17.8µM
Clc1ccccc1OCc1nnc(-c2ccccc2Br)o1,–,–,–,–,–,–
O=C(c1ccco1)N1N=C(c2cccs2)CC1c1ccccc1O (stereo not given),·,–,–,–,–,–
CC(C)Cc1ccc(C(=O)NCc2ccc3c(c2)OCO3)o1,–,–,–,–,–,14µM
CCCOc1ccc(C(=O)NNC(=S)NC(C)=O)cc1,–,–,–,4µM,?,11µM
CCOC(=O)C1=C(Cc2ccc(OC)cc2)C(=O)c2ccccc2C1=O,–,–,–,–,–,12.6µM
Cc1ccc(NC(=O)N2CC3CCCN3c3ccccc32)cc1C (stereo not given),–,–,–,·,–,20µM
Cc1c(C(C)(C)O)[nH]c2ccc(C(F)(F)F)cc12,–,–,–,–,18µM,35µM
OCc1ccccc1-c1ccc2nncn2c1,–,–,–,?,–,35.5µM
Cc1cc(C)c2nc(-c3ccc(C)c(C)c3)cc(C(=O)O)c2c1,·,·,–,·,·,·
COc1ccc(-c2noc(CNC(=O)CCc3c(C)c4ccc(O)cc4oc3=O)n2)cc1,·,·,–,·,·,·
Cc1cccc(C(=O)N2CCC(=O)N(C(COCc3ccc(Cl)cc3)Cc3ccccc3)CC2)c1 (stereo not given),?,–,–,?,–,35µM
CCOc1ccc(C(=O)CCC(=O)NCC(=O)NC2CC2)cc1,·,·,–,·,·,·
